# NS1 inh: inhibitors of influenza NS1 protein function. Potency, µM (doses to about 46.1 µM), for inactives: at the top dose activity, positive = more growth. actives 0.4% (n = 270,000). AID 2326; calls by dose curve; note: potency is the fitted concentration of half-maximal effect; actives are rising curves; nearly all actives have a fitted effect of over 50% in size
#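 OD600 was taken as the measure of yeast growth restored by compound in an NS1-expressing S. cerevisiae strain. Cells had been washed out of glucose medium and diluted 1:100 into galactose -URA medium, pH 6.0.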
# Shiga toxin inh: Shiga toxin inhibition; Vero cells, Shiga toxin protein synthesis inhibition reporter; actives 9.2% (n = 290,000); inhibition, % at 38.7 µM; in the data active = inhibition mostly above about 28%, no sharp cut-off; inactive = mostly below about 43%; note: 0% is about no effect
# Pf growth 96h: P. falciparum growth inhibition at 96 hour, primary screen for plastid delayed-death inhibitors; P. falciparum luciferase reporter growth, 96 h; Potency, µM (titrated, usually from 28.7 µM), for inactives: at the highest dose activity change, negative = inhibition, usual class: inhibitors; actives 6.9% (n = 320,000); AID 504834; note: potency is the fitted concentration of half-maximal effect; % is set by controls: 0 for no effect and ±100 for the full control effect
#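 P. falciparum expressing integrated firefly luciferase, in erythrocytes at 2% hematocrit, 0.05% parasitemia, incubated with compounds 96 h at 37 C, 5% CO2. Growth inhibition read as loss of luminescence; two-generation exposure targets delayed-death apicoplast inhibitors.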
# SARS PLpro yeast: blocks SARS-CoV papain-like protease in a yeast assay; S. cerevisiae expressing SARS-CoV PLpro, growth rescue; Potency, µM (doses to about 32.9 µM), for the others: at the highest dose activity, positive = growth rescue, most hits filed as activators; actives 0.19% (n = 330,000); calls by dose curve; note: potency is the fitted concentration of half-maximal effect; 0% is about no effect; nearly all actives have a fitted effect of over 55% in size
# Pf growth 48h: P. falciparum growth inhibition at 48 hours (one generation) | P. falciparum luciferase growth in erythrocytes, 48 h | Potency, µM (doses to about 28.7 µM), without a hit: at the top dose activity change, negative = inhibition, most hits filed as inhibitors | actives 5.9% (n = 310,000) | AID 504832; note: potency is the fitted concentration of half-maximal effect; % is set by controls: 0 for no effect and ±100 for the full control effect
#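 A one-generation exposure of luciferase-tagged malaria parasites in RPMI 1640/Albumax erythrocyte culture, 37 C and 5% CO2. Inhibition is inferred from decreased luminescence after adding detection reagent.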
# CHX counter: counter-screen for Shiga toxin inhibitors: cycloheximide protein synthesis inhibition; cell reporter, cycloheximide protein synthesis inhibition counterscreen; max response, %; actives 12% (n = 300,000); in the data active = max response mostly above about 13%, no sharp cut-off; inactive = mostly below about 14%; note: read at 38.3 µM for the half of the compounds with a filed dose; 0% is about no effect
# Active calls of the source: *; i = inactive; u = inconclusive; x = no result shown; [ ] = dose if it differs, or a comment. Shown are actives, neighbours in structure and some others; about 21% of the full set was active somewhere. Unless noted, calls come from the whole dose curve; as a rule, active = well fitted inhibition curve with a large enough effect; inconclusive = small, poorly fitted or top-dose-only effect, or another doubt; inactive = no such curve, though single readings can be large or run the other way.
SMILES,NS1 inh,Shiga toxin inh,Pf growth 96h,SARS PLpro yeast,Pf growth 48h,CHX counter
O=C(Nc1ccc(F)cc1F)c1ccc(-n2cccn2)c([N+](=O)[O-])c1,-3.9%,16.2,17.3%,-0.8%,-6.0%,16.3
Cn1ccnc1SCC(=O)Nc1ccc2c(c1)OCO2,x,68.6,41.8%,0.2%,173.4%,41.0*
CC(=O)c1cccc(Nc2c([N+](=O)[O-])c(=O)oc3ccccc23)c1,3.4%,-11.5,u,-3.8%,-3.3%,-3.1
CCCCNC(=O)COC(=O)c1ccc(F)cc1Cl,x,75.8*,34.2%,-3.8%,41.2%,12.7*
CSc1nn2c(C(F)(F)F)cc(C(F)(F)F)nc2c1C(=O)O,4.5%,9.3,72.1%,0.5%,2.0%,9.6
COCC(C)n1c(C)cc(C(=O)CSc2ncccn2)c1C (stereo unspecified),x,71.6*,210.3%,-0.3%,177.7%,36.4*
COc1ccc(OCc2nc3ccccc3[nH]2)cc1,-62.4%,152.1*,x,-16.6%,115.3%,30.2
O=C(O)CNCC1COc2ccccc2O1 (stereo unspecified),-0.1%,9.2,125.6%,5.0%,-0.4%,-2.6
CCOC(=O)c1c(NC(=O)CSc2nc3ccc(OC)cc3[nH]2)sc2c1CC(C)(C)NC2(C)C,x,x,5.86µM*,-1.8%,u,x
O=C(c1ccc(Cl)nc1)N1CCN(S(=O)(=O)c2ccccc2)CC1,-39.6%,-2.9,26.4%,-2.3%,54.6%,-1.4
Fc1cc(F)cc(NC(=S)Nc2ccccc2N2CCOCC2)c1,-10.8%,-14.3,-5.4%,-1.9%,-12.5%,-0.9
O=C(N/N=C/c1ccc(OC2CSC2)cc1)c1ccccc1,-6.3%,127.2*,u,-3.5%,11.7µM*,50.2*
CNC(=O)c1nn(-c2ccc(C)cc2)ccc1=O,-1.6%,-6.5,0.0%,-2.4%,8.4%,-2.0
COC(=O)C1=CN(Cc2cccs2)C=C(C(=O)OC)C1c1cccc(O)c1,-7.8%,-15.9,u,1.1%,-20.6%,-0.9
O=C(CSc1ccc(-c2ccco2)nn1)c1ccccc1,29.2%,31.6*,u,-6.1%,56.2%,23.5*
O=C(O)Cc1ccc(C(=O)c2ccc(Cl)cc2Cl)s1,x,14.5,27.8%,1.3%,0.0%,18.9
COc1ccc(-c2nnc(SCC(=O)c3ccc(O)cc3O)o2)cc1,-5.0%,32.9*,-2.9%,8.6%,9.0%,7.0
O=C(Nc1cccc(Cl)c1)c1c(O)c2c(n(Cc3ccco3)c1=O)CCCC2,u,57.1,33.0%,4.5%,57.3%,31.4*
Cc1ccc(OCc2cc(C(=O)NCc3cn4ccccc4n3)no2)cc1C,5.0%,37.3*,u,-16.5%,2.9%,20.2*
O=C(c1ccc(F)cc1F)N1CCCC(c2nc(-c3cccs3)no2)C1 (stereo unspecified),-10.6%,29.2,-13.8%,0.5%,20.9%,3.4
O=C(NCC1CCN(Cc2cccc(Cl)c2)CC1)C1CCCN(c2ncnc3c2nc2n3CCCCC2)C1 (stereo unspecified),-11.9%,9.0,-18.6%,-5.8%,u,-3.9
COc1ccc(CCN(C)C(=O)C2CCCN(C3CCN(Cc4ccccc4)CC3)C2)cc1OC (stereo unspecified),-0.3%,-7.6,-8.4%,1.9%,-13.6%,-3.0
Cn1nc(C(=O)N2CCCCC2)c2c1-c1ccccc1S(=O)(=O)C2,12.8%,0.5,27.5%,5.8%,23.5%,8.8
Cn1cc(CNC(=O)C2CCC(=O)N(Cc3ccccc3F)C2)cn1 (stereo unspecified),6.1%,-5.3,u,1.0%,2.2%,-2.1
Cc1nn(C)c(C)c1-c1cccc2c1CCC(N(C)C)C2 (stereo unspecified),x,13.6,x,x,x,-1.0
Nc1ccc(C(=O)n2c3ccccc3c3ccccc32)cc1,11.8%,-14.5,2.33µM*,u,-12.1%,-6.0
O=S(=O)(CCSc1ccc(C(F)(F)F)cn1)c1ccc(Cl)cc1,-2.8%,0.6,-1.6%,1.2%,23.3%,5.6
O=C(NCc1ccco1)C(c1ccccc1)N(Cc1ccccc1)C(=O)Cn1nnc2ccccc21 (stereo unspecified),6.7%,40.1,9.28µM*,-3.7%,-22.1%,17.6*
Cn1c2c(c(=O)n(C)c1=O)C(C(F)(F)F)(C(F)(F)F)N=C(C1CCCCC1)N2,18.3%,-21.4,u,-5.8%,-24.1%,-5.1
CCOC(=O)/C(Sc1nc(-c2ccccc2)cc(-c2ccccc2)c1C#N)=C(\C)O,4.1%,-6.3,22.8%,-1.0%,-2.3%[0.00184 µM],-4.8

# Compound activity (PubChem)
